# Test results as given in PubChem BioAssay.
# Activity calls are given as the source filed them.
# Key:
# [1] = E. coli DRC41 culture turbidity changes, primary screen, E. coli filamentation inducer project, strain DRC41, OD650, 48 h (AID 1152);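 also: E. coli MC1000 strain DRC41 lacking acrAB efflux pump and sulA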; details: E. coli DRC41 (acrAB sulA), higher = more signal, called active from +8 up or from −8 down
# [2] = small-molecule binders of probe aLefty1, primary screen, biochemical, small-molecule microarray, 635/667 nm fluorescence (AID 1153); details: higher = more signal;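 also: score merges spot fluorescence with signal-to-noise ratio from the scanned slide images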
# [3] = PSAC antagonists in infected red cells, primary screen, cell-based, P. falciparum Indochina, OD700, 1 h (AID 1154); details: P. falciparum Indochina infected RBC osmotic lysis, higher = more signal, called active from +8 up or from −8 down
# [4] = PSAC antagonists in infected red cells, primary screen, cell-based, P. falciparum Indochina, OD700, 2 h (AID 1155);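 also: lysis reports solute entry through the parasite surface anion channel PSAC; channel blockers reduce lysis of infected cells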; details: P. falciparum Indochina infected erythrocytes, osmotic lysis OD700; higher = more signal, called active from +8 up or from −8 down
# [5] = osmotic lysis modulators in infected erythrocytes, primary screen, PSAC antagonist project, cell-based, P. falciparum Indochina, OD700, 3 h (AID 1156); details: higher = more signal, called active from +8 up or from −8 down
# [6] = PSAC antagonists in infected red cells, primary screen, cell-based, P. falciparum Indochina, OD700, 18 h (AID 1157); details: P. falciparum Indochina infected erythrocytes, osmotic lysis OD700, 18 h; higher = more signal, called active from +8 up or from −8 down
# [7] = modulators of S6 phosphorylation in cells, primary screen, cell-based, A549, cytoblot, luminescence, serum-stimulated (AID 1158); details: A549 phospho-S6 cytoblot, 5 h, higher = more signal;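 also: serum-stimulated A549 lung adenocarcinoma cells; signal is phosphorylated S6 detected by cytoblot immunostaining with HRP secondary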
# [8] = target: NADPH oxidase 2 (Homo sapiens) (UniProt P04839); experiment: NOX2-dependent H2O2 signal modulators, primary screen, NOX inhibitor project, cell-based, HEK293-NOX2, PMA-stimulated, Amplex Red fluorescence (AID 1159); details: 45 min, higher = more signal, called active from +8 up or from −8 down; also: test concentration not given here
# [9] = target: NADPH oxidase 4 (Homo sapiens) (UniProt Q9NPH5); experiment: NOX4-dependent H2O2 signal modulators, primary screen, NOX inhibitor project, cell-based, HEK293-NOX4, tetracycline-induced, Amplex Red fluorescence (AID 1160); details: 45 min, higher = more signal, called active from +8 up or from −8 down
# [10] = target: NADPH oxidase 5 (Homo sapiens) (UniProt Q96PH1); experiment: NOX5-dependent H2O2 signal modulators, primary screen, NOX inhibitor project, cell-based, HEK293-NOX5, Amplex Red fluorescence (AID 1161); details: HEK293-NOX5, ionomycin, 45 min, higher = more signal
# [11] = A549 cell viability effects, profiling panel, calcein-AM fluorescence, 48 h, basal (AID 1162); details: higher = more signal; also: test concentration not given here
# [12] = adipocyte viability effects, profiling panel, cell-based, 3T3-L1 adipocytes, calcein-AM fluorescence, 48 h, basal (AID 1163); details: 3T3-L1 adipocytes viability, higher = more signal; also: test concentration not given here
# [13] = HepG2 cell viability effects, profiling panel, calcein-AM fluorescence, 48 h, basal (AID 1164); details: higher = more signal; also: test concentration not given here
# [14] = MM1S cell viability effects, profiling panel, calcein-AM fluorescence, 48 h, basal (AID 1165); details: higher = more signal;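 also: viability of MM1S multiple myeloma cells under basal unstimulated conditions; test concentration not given here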
# [15] = basal RPMI8226 viability, no added stimulus, profiling panel, cell-based, calcein-AM fluorescence, 48 h, PK04 Diversity Set (AID 1166); details: RPMI8226 myeloma viability, higher = more signal;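 also: cells grown under basal conditions without added stimulus; test concentration not given here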
# [16] = basal HepG2 mitochondrial membrane potential changes, profiling panel, cell-based, JC-1 fluorescence, 24 h, 100 nL compound (AID 1167); details: higher = more signal; also: test concentration not given here
# [17] = basal 3T3-L1 adipocyte mitochondrial potential changes, profiling panel, cell-based, JC-1 fluorescence, 3T3-L1 adipocytes, 24 h, 100 nL compound (AID 1168); details: JC-1 mitochondrial fluorescence, higher = more signal, called active from +8 up or from −8 down; also: test concentration not given here
# [18] = basal RPMI8226 mitochondrial membrane potential changes, profiling panel, cell-based, JC-1 fluorescence, 24 h, 100 nL compound (AID 1169); details: RPMI8226 myeloma, JC-1 mitochondrial potential fluorescence, higher = more signal; also: test concentration not given here
# [19] = basal MM1S mitochondrial membrane potential changes, profiling panel, cell-based, JC-1 fluorescence, 24 h, 100 nL compound (AID 1170); details: higher = more signal; also: test concentration not given here
# [20] = A549 lung cancer cell viability effects, profiling panel, resazurin fluorescence, 24 h, PK04 Diversity Set (AID 1171); details: higher = more signal, called active from +8 up or from −8 down; also: test concentration not given here
# Sequence of NADPH oxidase 4 (Homo sapiens) (Q9NPH5 whole entry, looked up): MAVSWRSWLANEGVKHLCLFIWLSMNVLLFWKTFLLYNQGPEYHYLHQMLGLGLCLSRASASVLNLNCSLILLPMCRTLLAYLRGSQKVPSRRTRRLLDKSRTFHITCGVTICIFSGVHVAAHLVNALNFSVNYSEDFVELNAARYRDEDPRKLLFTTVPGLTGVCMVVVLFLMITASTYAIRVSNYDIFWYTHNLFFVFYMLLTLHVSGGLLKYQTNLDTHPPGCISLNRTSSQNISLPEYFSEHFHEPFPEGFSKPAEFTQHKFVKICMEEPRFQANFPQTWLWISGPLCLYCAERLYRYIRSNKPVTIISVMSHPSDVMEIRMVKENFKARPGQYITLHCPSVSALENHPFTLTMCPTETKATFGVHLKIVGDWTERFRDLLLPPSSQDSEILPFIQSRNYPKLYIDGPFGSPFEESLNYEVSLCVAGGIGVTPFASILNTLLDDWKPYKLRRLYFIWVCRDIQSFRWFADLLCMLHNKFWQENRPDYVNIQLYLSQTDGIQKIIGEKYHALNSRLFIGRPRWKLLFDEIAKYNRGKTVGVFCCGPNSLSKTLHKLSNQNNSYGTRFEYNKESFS
# Sequence of NADPH oxidase 2 (Homo sapiens) (P04839 whole entry, looked up): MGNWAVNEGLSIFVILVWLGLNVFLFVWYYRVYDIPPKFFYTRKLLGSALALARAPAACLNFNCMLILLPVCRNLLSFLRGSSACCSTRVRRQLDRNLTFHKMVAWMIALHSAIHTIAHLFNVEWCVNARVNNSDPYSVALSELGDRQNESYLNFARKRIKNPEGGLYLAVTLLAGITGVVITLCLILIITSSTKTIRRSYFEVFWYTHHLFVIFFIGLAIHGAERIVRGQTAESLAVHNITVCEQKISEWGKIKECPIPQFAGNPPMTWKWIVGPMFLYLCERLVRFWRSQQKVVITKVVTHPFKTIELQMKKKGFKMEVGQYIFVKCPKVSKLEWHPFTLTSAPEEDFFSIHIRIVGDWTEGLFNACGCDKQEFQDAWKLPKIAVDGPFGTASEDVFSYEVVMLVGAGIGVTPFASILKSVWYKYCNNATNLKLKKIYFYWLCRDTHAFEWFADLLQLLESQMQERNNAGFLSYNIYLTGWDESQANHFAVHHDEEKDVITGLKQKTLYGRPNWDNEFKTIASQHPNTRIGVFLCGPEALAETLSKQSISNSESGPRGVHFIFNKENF
# Sequence of NADPH oxidase 5 (Homo sapiens) (Q96PH1 whole entry, looked up): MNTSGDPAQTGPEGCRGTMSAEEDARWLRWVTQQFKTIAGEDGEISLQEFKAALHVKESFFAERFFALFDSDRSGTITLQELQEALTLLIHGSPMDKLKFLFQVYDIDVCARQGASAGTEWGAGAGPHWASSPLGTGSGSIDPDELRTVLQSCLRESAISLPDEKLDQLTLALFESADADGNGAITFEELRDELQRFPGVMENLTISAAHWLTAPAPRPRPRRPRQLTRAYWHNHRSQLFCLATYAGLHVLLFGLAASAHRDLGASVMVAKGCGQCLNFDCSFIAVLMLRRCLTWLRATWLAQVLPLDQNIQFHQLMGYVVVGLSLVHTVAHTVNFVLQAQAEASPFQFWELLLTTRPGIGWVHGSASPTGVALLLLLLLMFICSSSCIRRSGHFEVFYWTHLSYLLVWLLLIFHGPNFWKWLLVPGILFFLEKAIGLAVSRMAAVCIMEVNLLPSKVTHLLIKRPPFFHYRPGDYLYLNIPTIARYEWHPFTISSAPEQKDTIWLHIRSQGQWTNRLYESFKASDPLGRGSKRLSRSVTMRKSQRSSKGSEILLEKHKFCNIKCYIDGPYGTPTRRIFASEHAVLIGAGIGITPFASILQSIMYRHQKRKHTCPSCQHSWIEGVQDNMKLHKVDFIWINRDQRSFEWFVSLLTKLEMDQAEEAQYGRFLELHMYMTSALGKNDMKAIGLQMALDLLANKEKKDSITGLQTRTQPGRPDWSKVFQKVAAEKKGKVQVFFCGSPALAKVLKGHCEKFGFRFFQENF
Structure (SMILES),z-score [1],composite z-score [2],z-score [3],z-score [4],z-score [5],z-score [6],z-score [7],z-score [8],z-score [9],z-score [10],z-score [11],z-score [12],z-score [13],z-score [14],z-score [15],z-score [16],z-score [17],z-score [18],z-score [19],z-score [20]
CC(C)C(O)C1C=CC2C(=O)N(C)C(=O)C2N1Nc1ccccc1 (stereo not given),-0.532 (inactive),0.124,-0.162 (inactive),1.18 (inactive),0.448 (inactive),0.778 (inactive),-0.679,-1.43 (inactive),-3.72 (inactive),-2.93,0.678,-0.955,0.0515,-1.53,-0.283,-0.993,-1.15 (inactive),-0.0596,-0.254,0.204 (inactive)
C=CCC(OC(C)=O)[C@@H]1[C@@H](N(Cc2ccc(-c3ccccc3)cc2)C(=O)c2cccc3ccccc23)c2cc(OCCCO)ccc2N1C(=O)Cc1ccc2ccccc2c1 (stereo not given in full),-0.316 (inactive),-0.191,1.14 (inactive),0.355 (inactive),-0.498 (inactive),0.283 (inactive),0.393,0.949 (inactive),-0.22 (inactive),-4.09,-0.0841,-0.38,-0.0632,-0.211,-0.183,1.47,-1.43 (inactive),1.22,0.313,0.74 (inactive)
CCOC(=O)C[C@H]1[C@H](OC(=O)c2ccc(-c3ccccc3)cc2)[C@@H](NC(=O)c2ccc3ccccc3c2)c2cc(OCCCO)ccc2N1C(=O)c1ccc2ccccc2n1,-0.572 (inactive),0.302,4.55 (inactive),0.568 (inactive),-0.559 (inactive),0.159 (inactive),0.762,-1.35 (inactive),0.928 (inactive),0.0885,0.245,0.543,-0.573,0.477,-1.06,1.33,1.26 (inactive),0.729,0.164,0.094 (inactive)
CO[C@H]1O[C@H](CO)[C@@H](OC(=O)Nc2ccc(C(F)(F)F)cc2)[C@H](OC(=O)Nc2ccc3c(c2)OCO3)[C@H]1OC(=O)Nc1ccc2c(c1)OCO2,-0.463 (inactive),0.662,7.33 (inactive),0.993 (inactive),0.61 (inactive),0.619 (inactive),-0.388,-4.33 (inactive),-0.99 (inactive),-1.82,-2.28,0.758,-2.3,-2.85,-2.66,-0.17,0.298 (inactive),-0.999,-1.01,-3.17 (inactive)
CCOC(=O)C[C@H]1[C@H](OC(=O)c2ccc(-c3ccccc3)cc2)[C@@H](NC(=O)c2ccc3ccccc3n2)c2cc(OCCCO)ccc2N1C(=O)c1ccccc1,-0.715 (inactive),0.0367,0.18 (inactive),-0.168 (inactive),-0.571 (inactive),0.261 (inactive),0.893,-0.59 (inactive),-1.72 (inactive),-1.04,-1.05,0.312,-0.677,0.23,-0.248,1.35,-0.248 (inactive),0.224,0.0802,0.0216 (inactive)
COc1ccc(C(O)C2C=CC3C(=O)N(C)C(=O)C3N2N2CCCCC2)cc1 (stereo not given),-0.625 (inactive),0.381,1.41 (inactive),1.36 (inactive),-0.138 (inactive),1.25 (inactive),-0.734,-0.378 (inactive),-0.744 (inactive),-0.369,-0.972,0.0526,0.133,-0.207,-0.0882,-0.49,0.0216 (inactive),-0.176,0.188,0.014 (inactive)
COC(=O)[C@H](Cc1ccccc1)N1CC(/C=C/C2CC2)=C[C@@H]1[C@@H](O)Cc1ccccc1,0.974 (inactive),0.0082,1.97 (inactive),0.189 (inactive),-0.427 (inactive),0.401 (inactive),0.306,-0.193 (inactive),0.058 (inactive),0.424,0.56,-0.0766,0.942,-3.21,-3.07,-0.0594,0.427 (inactive),-1.04,-2.45,0.73 (inactive)
COc1cc(CO)cc(I)c1O[C@H]1C=C(C(=O)NCCO)C[C@@H](N(CC2CCCCC2)C(=O)c2ccc(C(F)(F)F)cc2)[C@@H]1O,1.76 (inactive),-0.0547,1.05 (inactive),0.447 (inactive),1.69 (inactive),0.329 (inactive),0.597,-0.363 (inactive),0.916 (inactive),0.686,0.608,-0.535,1.42,0.639,-0.189,0.214,-0.0651 (inactive),-1.09,-0.337,0.126 (inactive)
